# Experimental data reported in the supplement of paper PMC6411743.
# ± gives the standard deviation of the averaged measurements. Targets with the largest changes are over-represented here; the source holds about 6,500 in all.
# What was measured:
# Experiment in all cases: NP40-soluble protein abundance relative to vehicle (solubility fold change) (ratio); higher = more soluble protein in presence of ATP
# LAGE3 = molecular target: T1, LAGE3 (UniProt Q14657)
# T1 sequence (whole entry): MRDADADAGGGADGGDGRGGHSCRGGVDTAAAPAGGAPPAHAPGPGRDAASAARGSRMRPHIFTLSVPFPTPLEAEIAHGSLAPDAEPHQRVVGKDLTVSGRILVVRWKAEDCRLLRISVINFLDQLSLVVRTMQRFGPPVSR
# Summary of the method: (§1)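 Each value is a fold change relative to the detergent-processed vehicle, calculated per replicate from vsn-normalised intensities. Jurkat crude lysate received eight concentrations (0.1 to 10 mM) for 10 min at room temperature and 3 min at 37 °C, then was solubilised in 0.8% NP40 with benzonase (60 min, 4 °C). The ultracentrifuged supernatant was TMT-labelled and run by LC-MS/MS in three independent experiments.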
# NHLRC2 = molecular target: T2, NHLRC2 (UniProt Q8NBF2)
# T2 sequence (whole entry): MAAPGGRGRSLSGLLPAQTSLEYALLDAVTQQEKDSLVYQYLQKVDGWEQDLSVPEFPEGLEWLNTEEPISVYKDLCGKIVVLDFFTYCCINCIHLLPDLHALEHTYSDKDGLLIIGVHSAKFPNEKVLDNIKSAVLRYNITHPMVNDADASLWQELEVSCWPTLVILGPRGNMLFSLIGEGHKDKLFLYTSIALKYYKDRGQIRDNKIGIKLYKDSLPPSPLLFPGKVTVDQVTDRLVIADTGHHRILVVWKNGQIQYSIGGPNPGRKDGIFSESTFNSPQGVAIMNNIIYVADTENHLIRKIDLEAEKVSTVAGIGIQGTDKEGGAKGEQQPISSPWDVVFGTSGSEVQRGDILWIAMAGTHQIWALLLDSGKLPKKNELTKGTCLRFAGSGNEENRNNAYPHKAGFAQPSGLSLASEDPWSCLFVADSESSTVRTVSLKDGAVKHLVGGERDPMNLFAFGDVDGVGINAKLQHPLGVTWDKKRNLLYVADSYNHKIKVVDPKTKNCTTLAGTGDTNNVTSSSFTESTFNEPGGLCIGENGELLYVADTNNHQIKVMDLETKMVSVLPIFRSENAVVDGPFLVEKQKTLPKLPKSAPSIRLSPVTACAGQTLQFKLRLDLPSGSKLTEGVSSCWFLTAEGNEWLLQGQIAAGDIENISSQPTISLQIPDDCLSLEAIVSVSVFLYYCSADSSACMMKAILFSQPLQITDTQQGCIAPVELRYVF
# Summary of the method: as §1
# PSMD6 = molecular target: T3, PSMD6 (UniProt Q15008)
# T3 sequence (whole entry): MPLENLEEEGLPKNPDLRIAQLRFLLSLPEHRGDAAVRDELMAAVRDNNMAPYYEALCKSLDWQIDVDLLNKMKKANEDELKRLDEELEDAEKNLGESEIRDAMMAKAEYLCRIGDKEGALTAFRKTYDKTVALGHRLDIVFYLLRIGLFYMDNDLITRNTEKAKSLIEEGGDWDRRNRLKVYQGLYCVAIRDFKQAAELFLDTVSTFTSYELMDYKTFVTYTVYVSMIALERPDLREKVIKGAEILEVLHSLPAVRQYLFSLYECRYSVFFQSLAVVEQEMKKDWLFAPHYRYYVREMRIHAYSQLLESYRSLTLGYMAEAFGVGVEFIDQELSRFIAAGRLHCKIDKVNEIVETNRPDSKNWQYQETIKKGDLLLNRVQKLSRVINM
# Summary of the method: as §1
# [1] = molecular target: T4, UniProt Q12805|Q12805-2|Q12805-3|Q12805-4
# T4 sequence (whole entry): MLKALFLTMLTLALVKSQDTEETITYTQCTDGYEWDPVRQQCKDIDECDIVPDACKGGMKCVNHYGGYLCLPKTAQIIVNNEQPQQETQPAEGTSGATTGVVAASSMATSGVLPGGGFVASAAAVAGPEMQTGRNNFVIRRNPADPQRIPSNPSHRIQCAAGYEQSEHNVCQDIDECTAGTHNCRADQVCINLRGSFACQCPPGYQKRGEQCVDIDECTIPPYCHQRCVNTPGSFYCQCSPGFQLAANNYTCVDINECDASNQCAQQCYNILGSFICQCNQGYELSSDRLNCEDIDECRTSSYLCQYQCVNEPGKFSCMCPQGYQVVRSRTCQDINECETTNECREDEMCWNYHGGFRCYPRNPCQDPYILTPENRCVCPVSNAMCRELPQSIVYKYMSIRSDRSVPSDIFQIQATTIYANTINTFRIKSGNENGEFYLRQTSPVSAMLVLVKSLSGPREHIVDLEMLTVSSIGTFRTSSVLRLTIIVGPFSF
# Summary of the method: as §1
# UniProt Q53H96|Q53H96-2 = molecular target: T5, UniProt Q53H96|Q53H96-2
# T5 sequence (whole entry): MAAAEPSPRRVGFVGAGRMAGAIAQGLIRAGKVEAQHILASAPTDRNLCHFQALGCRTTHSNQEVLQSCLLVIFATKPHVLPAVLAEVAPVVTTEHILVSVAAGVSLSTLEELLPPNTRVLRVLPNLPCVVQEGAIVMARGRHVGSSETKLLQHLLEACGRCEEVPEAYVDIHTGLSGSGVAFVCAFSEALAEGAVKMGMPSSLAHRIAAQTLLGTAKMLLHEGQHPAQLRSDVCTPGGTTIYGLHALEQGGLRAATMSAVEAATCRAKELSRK
# Summary of the method: as §1
# UniProt Q8N6R0 = molecular target: T6, UniProt Q8N6R0
# T6 sequence (whole entry): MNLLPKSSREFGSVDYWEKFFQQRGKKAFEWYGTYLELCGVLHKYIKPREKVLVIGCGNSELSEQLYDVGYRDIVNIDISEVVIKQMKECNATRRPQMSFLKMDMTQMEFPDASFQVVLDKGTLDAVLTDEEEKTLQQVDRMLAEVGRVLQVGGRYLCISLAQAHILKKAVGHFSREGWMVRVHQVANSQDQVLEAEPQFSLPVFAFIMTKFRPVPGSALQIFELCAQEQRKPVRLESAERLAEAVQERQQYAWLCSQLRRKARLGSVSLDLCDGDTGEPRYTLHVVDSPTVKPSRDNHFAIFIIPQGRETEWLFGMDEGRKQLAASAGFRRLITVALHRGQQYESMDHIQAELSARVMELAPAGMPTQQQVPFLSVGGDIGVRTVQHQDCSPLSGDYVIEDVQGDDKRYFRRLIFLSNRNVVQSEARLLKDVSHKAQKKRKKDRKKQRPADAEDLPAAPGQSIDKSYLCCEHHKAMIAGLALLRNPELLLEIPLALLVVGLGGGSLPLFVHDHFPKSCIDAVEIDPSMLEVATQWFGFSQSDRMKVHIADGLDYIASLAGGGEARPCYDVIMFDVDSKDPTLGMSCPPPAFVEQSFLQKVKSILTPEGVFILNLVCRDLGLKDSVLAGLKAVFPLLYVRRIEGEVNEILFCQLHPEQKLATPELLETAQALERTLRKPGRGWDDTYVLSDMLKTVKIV
# Summary of the method: as §1
smiles,measurement,setting,value
Nc1ncnc2c1ncn2[C@@H]1O[C@H](COP(=O)(O)OP(=O)(O)OP(=O)(O)O)[C@@H](O)[C@H]1O [adenosine triphosphate],NP40-soluble protein abundance,LAGE3; concentration: 1mM,0.907 ± 0.071
same,NP40-soluble protein abundance,LAGE3; concentration: 2mM,0.909 ± 0.073
same,NP40-soluble protein abundance,LAGE3; concentration: 4mM,0.901 ± 0.029
same,NP40-soluble protein abundance,LAGE3; concentration: 6mM,0.881 ± 0.072
same,NP40-soluble protein abundance,LAGE3; concentration: 8mM,0.903 ± 0.034
same,NP40-soluble protein abundance,LAGE3; concentration: 10mM,0.882 ± 0.011
same,NP40-soluble protein abundance,NHLRC2; concentration: 1mM,1.01 ± 0.078
same,NP40-soluble protein abundance,NHLRC2; concentration: 2mM,0.994 ± 0.096
same,NP40-soluble protein abundance,NHLRC2; concentration: 4mM,0.979 ± 0.091
same,NP40-soluble protein abundance,NHLRC2; concentration: 6mM,0.976 ± 0.12
same,NP40-soluble protein abundance,NHLRC2; concentration: 8mM,0.985 ± 0.1
same,NP40-soluble protein abundance,NHLRC2; concentration: 10mM,0.983 ± 0.09
same,NP40-soluble protein abundance,PSMD6; concentration: 1mM,0.959 ± 0.015
same,NP40-soluble protein abundance,PSMD6; concentration: 2mM,0.9 ± 0.021
same,NP40-soluble protein abundance,PSMD6; concentration: 4mM,0.893 ± 0.022
same,NP40-soluble protein abundance,PSMD6; concentration: 6mM,0.889 ± 0.048
same,NP40-soluble protein abundance,PSMD6; concentration: 8mM,0.921 ± 0.032
same,NP40-soluble protein abundance,PSMD6; concentration: 10mM,0.886 ± 0.025
same,NP40-soluble protein abundance,[1]; concentration: 1mM,1.03 ± 0.091
same,NP40-soluble protein abundance,[1]; concentration: 2mM,1.04 ± 0.052
same,NP40-soluble protein abundance,[1]; concentration: 4mM,1.06 ± 0.075
same,NP40-soluble protein abundance,[1]; concentration: 6mM,1 ± 0.088
same,NP40-soluble protein abundance,[1]; concentration: 8mM,1.05 ± 0.023
same,NP40-soluble protein abundance,[1]; concentration: 10mM,1.04 ± 0.025
same,NP40-soluble protein abundance,UniProt Q53H96|Q53H96-2; concentration: 1mM,1.04 ± 0.076
same,NP40-soluble protein abundance,UniProt Q53H96|Q53H96-2; concentration: 2mM,1.06 ± 0.1
same,NP40-soluble protein abundance,UniProt Q53H96|Q53H96-2; concentration: 4mM,1.09 ± 0.08
same,NP40-soluble protein abundance,UniProt Q53H96|Q53H96-2; concentration: 6mM,1.01 ± 0.14
same,NP40-soluble protein abundance,UniProt Q53H96|Q53H96-2; concentration: 8mM,1.03 ± 0.11
same,NP40-soluble protein abundance,UniProt Q53H96|Q53H96-2; concentration: 10mM,1.03 ± 0.1
same,NP40-soluble protein abundance,UniProt Q8N6R0; concentration: 1mM,1.04 ± 0.096
same,NP40-soluble protein abundance,UniProt Q8N6R0; concentration: 2mM,1 ± 0.081
same,NP40-soluble protein abundance,UniProt Q8N6R0; concentration: 4mM,1.05 ± 0.072
same,NP40-soluble protein abundance,UniProt Q8N6R0; concentration: 6mM,0.979 ± 0.085
same,NP40-soluble protein abundance,UniProt Q8N6R0; concentration: 8mM,1.05 ± 0.075
same,NP40-soluble protein abundance,UniProt Q8N6R0; concentration: 10mM,1.01 ± 0.053
